Results filed as inconclusive are left out. Values without a mark were called inactive. Calls of active or inactive are those of the source. Calls come from the whole dose curve; as a rule, active = well fitted inhibition curve with a large enough effect; inconclusive = small, poorly fitted or top-dose-only effect; inactive = flat fitted curve, though single readings scatter.
Each compound was assayed against Glutathione peroxidase 1 (Homo sapiens) (UniProt P07203) (assay: Primary qHTS Assay for Inhibitors of Recombinant Selenoprotein Glutathione Peroxidase 1 (GPX1) (AID 1845191; note: nearly all actives have a fitted effect of over 65% in size)). Conditions: recombinant GPX1, GR-coupled NADPH fluorescence, 15 min; series mostly up to 27.7 µM; activity, negative = inhibition: at the top concentration.
Method in brief: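 GR-coupled assay: compounds preincubated 30 min at room temperature with GPX1, then reaction started with CHP; final 10 nM GPX1, 1 mM GSH, 0.5 mM CHP, 0.5 mM NADPH, 100 nM GR, 0.01% BSA, pH 7.5 Tris buffer. NADPH fluorescence (340/450 nm) read at 0 and 15 min.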
% is set by controls: 0 for no effect and ±100 for the full control effect.

Chain of Glutathione peroxidase 1 (Homo sapiens) (P07203 whole entry, looked up): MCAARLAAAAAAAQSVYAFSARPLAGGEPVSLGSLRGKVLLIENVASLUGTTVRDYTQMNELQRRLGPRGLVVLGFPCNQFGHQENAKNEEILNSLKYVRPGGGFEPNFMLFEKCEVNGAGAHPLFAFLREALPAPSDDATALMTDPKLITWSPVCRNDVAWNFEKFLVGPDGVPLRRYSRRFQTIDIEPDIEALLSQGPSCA

| SMILES | activity, negative = inhibition | Potency | outcome |
| --- | --- | --- | --- |
| CC1(C)CC[C@]2(C(=O)O)[C@H](O)C[C@]3(C)C(=CCC4[C@@]5(C)CC[C@H](O[C@@H]6OC[C@@H](O)[C@H](O)[C@H]6O)[C@@](C)(C(=O)O)C5CC[C@]43C)[C@@H]2C1 (stereo partly specified) | -11.3% [at 15.3 µM] |  |  |
| CCC(CC)CC1(C(=O)Nc2ccccc2SC(=O)C(C)C)CCCCC1 |  | inactive |  |
| COc1cc(CO)ccc1O[C@@H]1O[C@H](CO)[C@@H](O)[C@H](O)[C@H]1O | 3.04% |  |  |
| COc1cc(C2CC(=O)Nc3c2cc(Br)c2ccccc32)cc(OC)c1OC (stereo unspecified) |  |  | inactive [at 48.8 µM] |
| CC1(C)CC[C@]2(C(=O)O[C@@H]3O[C@H](CO)[C@@H](O)[C@H](O)[C@H]3O)CC[C@]3(C)C(=CCC4[C@@]5(C)C[C@@H](O)[C@H](O)[C@@](C)(CO)C5[C@H](O)C[C@]43C)C2C1 (stereo partly specified) | -5.97% [at 15.3 µM] |  |  |
| CC(C)(OC1OC(CO)C(O)C(O)C1O)C1CCC(O)(CO)C2CC(=O)C(C)(O)C2C1 (stereo unspecified) | -10.3% |  |  |
| CC(=O)OC/C(=C/C(=O)O)CC[C@@H]1C(C)=CC(=O)[C@@H]2C(C)(C)CCC[C@@]12C |  |  | inactive |
| C[C@@H]1O[C@@H](O[C@@H]2\C=C/C=C\C=C/C=C\C[C@H](C)OC(=O)/C=C\[C@H]3O[C@@H]3C[C@H](O)C[C@]3(O)C[C@@H](O)[C@@H](C(=O)O)[C@H](C2)O3)[C@H](O)[C@H](N)[C@@H]1O | 2.23% [at 48.8 µM] |  |  |
| CC(=O)OC1C(CO)OC(O[C@H]2[C@H](OC(=O)[C@]34CCC(C)(C)C[C@H]3C3=CCC5[C@@]6(C)CC[C@H](O[C@@H]7O[C@H](C(=O)O)[C@@H](O)[C@H](O[C@@H]8OC[C@@H](O)[C@H](O)[C@H]8O)[C@H]7O[C@@H]7O[C@H](CO)[C@H](O)[C@H](O)[C@H]7O)[C@@](C)(C=O)C6CC[C@@]5(C)[C@]3(C)C[C@H]4O)O[C@H](C)[C@H](OC3OC(C)C(OC4OCC(O)C(O)C4O)C(O)C3O)[C@@H]2O)C(O)C1O (stereo partly specified) | -8.51% [at 9.52 µM] |  |  |
| O=C(/C=C/c1ccc(O)cc1)OC[C@H]1O[C@@H](O/C(=C\c2ccccc2)C(=O)O)[C@H](O)[C@@H](O)[C@@H]1O |  |  | inactive |
| CC(C)(O)c1ccc2c(c1)C(=O)C[C@H]1[C@](C)(C(=O)O)CCC[C@]21C |  |  | inactive |
| O=C(O)c1cc(O[C@@H]2O[C@H](CO)[C@@H](O)[C@H](O)[C@H]2O)ccc1O |  |  | inactive |
| C/C=C1/C[N+](C)([O-])C2Cc3c([nH]c4ccccc34)C(=O)CC1C2C(=O)OC (stereo unspecified) |  |  | inactive |
| COc1cc(Cc2cnc(N)nc2N)c(C(C)C)cc1OC |  |  | inactive [at 48.8 µM] |
| CC1(CO)CC(O)C2(C)CCC3(C)C(=CCC4C5(C=O)CCC(OC6OC(C(=O)O)C(O)C(O)C6OC6OC(C(=O)O)C(O)C(O)C6O)C(C)(C)C5CCC43C)C2C1 (stereo unspecified) | -2.55% [at 15.3 µM] |  |  |
| CC(/C=C/C=C(\C)C(=O)O[C@@H]1O[C@H](CO[C@@H]2O[C@H](CO)[C@@H](O)[C@H](O)[C@H]2O)[C@@H](O)[C@H](O)[C@H]1O)=C\C=C\C=C(C)\C=C\C=C(/C)C(=O)O[C@@H]1C[C@](O)(C(=O)O)C[C@@H](O)[C@H]1OC(=O)/C=C/c1ccc(O)c(O)c1 | -19.8% [at 15.3 µM] |  |  |
| CC1CCC2(C(=O)O)CCC3(C)C(=CCC4C5(C)CCC(O)C(C)(C(=O)O)C5CCC43C)C2C1(C)O (stereo unspecified) |  |  | inactive |
| Cc1nc2cc(-c3cc(F)cc(C#N)c3)ccc2s1 | 0.19% [at 48.8 µM] |  |  |
| C=C1[C@H]2CCC3[C@]4(C)CCC[C@@](C)(C(=O)O)C4CC[C@]3(C2)[C@H]1OC(C)=O (stereo partly specified) | -7.34% |  |  |
| COC(=O)C1=COC(O[C@@H]2O[C@H](CO)[C@@H](O)[C@H](O)[C@H]2O)[C@@H]2[C@@](C)(O)[C@@H](OC(=O)/C=C/c3ccccc3)C[C@]12O (stereo partly specified) | 4.62% |  |  |
| COC1OC(=O)C2=C1C1(C)CCCC(C)(C)C1CC2O (stereo unspecified) |  |  | inactive [at 48.8 µM] |
| COc1cc(-c2ccc(O)cc2)c(OC)c(O)c1C1=CC(=O)OC1CC(=O)O (stereo unspecified) | -10.3% |  |  |
| COc1cc(/C=C/C(=O)O[C@H]2[C@@H]3C=CO[C@@H](O[C@@H]4O[C@H](CO)[C@@H](O)[C@H](O)[C@H]4O)[C@@H]3[C@@]3(CO)O[C@@H]23)ccc1O | -15.4% |  |  |
| CC(C)(O)/C=C/C(=O)[C@](C)(O)[C@H]1[C@H](O)C[C@@]2(C)[C@@H]3CC=C4[C@@H](C=C(O[C@@H]5O[C@H](CO)[C@@H](O)[C@H](O)[C@H]5O)C(=O)C4(C)C)[C@]3(C)C(=O)C[C@]12C |  |  | inactive [at 15.3 µM] |
| CNc1nc(Cc2ccccc2)nc2c1CCNC[C@@H]2C | -22.9% [at 48.8 µM] |  |  |
| O=C(c1ccc(Cl)c([N+](=O)[O-])c1)N1CCN(c2ccccc2F)CC1 |  |  | inactive [at 48.8 µM] |
